# Experimental data: PubChem BioAssay AID2685 (National Center for Advancing Translational Sciences (NCATS), 2010)
# Where “and” joins values, the source holds several entries; their conditions need not be identical. Equal entries are not always repeated. Screen size: about 320,000 compounds; about 2,100 (0.66%) were called active. Not shown: some 53% with an inconclusive outcome. The call rests on the fitted dose curve; in most records, active means well fitted inhibition curve with a large enough effect in the signal ratio, with a control signal flat (not every such curve was filed as active); inconclusive means small, poorly fitted or top-dose-only effect, or effect the other way, or a change in a side signal; inactive means flat fitted curve, though single readings scatter; the % refers to the signal ratio. The list comes from a sample in which actives are over-represented; it also holds similar structures and randomly drawn compounds.
# Experiment: qHTS Assay for Lipid Storage Modulators in Drosophila S3 Cells;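 on cell number change: cells counted by Cell Tracker Red CMTPX staining in the red channel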; on lipid storage change, negative = inhibition: on the % scale 0 is the no-effect control and ±100 the full control effect
# Conditions: BODIPY lipid droplet fluorescence, 18-24 h, cells fed with added oleic acid; cell number change: measured here: cell count max response; series mostly up to 46.1 µM; lipid storage change, negative = inhibition: at the top concentration
# Procedure, shortened: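 Laser-scanning cytometry quantifies lipid droplet accumulation (500–530 nm total intensity; droplet/cell object ratio) in oleic acid-fed (400 uM added) Drosophila S3 cells treated with a concentration series. 20 uM Triacsin C defined 100% inhibition.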
# Potency means the concentration at half of the fitted maximal effect.
SMILES,"lipid storage change, negative = inhibition",cell number change,Potency,outcome
Cc1nc2ccccc2c(N)c1C(=O)/C=C/c1ccccc1,–,-20.1%,14.6 µM (active),–
O=C(CCNC(=O)Cn1ccc2ccccc2c1=O)NCc1ccccn1,-0.0668% (inactive),1.28%,–,–
CC(=O)c1cccc(NC(=O)NC2CCCCCCC2)c1,10.8% (inactive),–,–,–
CCCCC(O)(CCCC)C(=O)NN(C(=O)OCC)c1ccccc1,-7.04% (inactive),11.1%,–,–
Cc1c(NC(=O)CSc2nnc(C(C)Oc3ccc(Cl)cc3)n2-c2ccccc2)c(=O)n(-c2ccccc2)n1C (centres undefined),6.38% (inactive),8.96%,–,–
CCOCCCNC(=O)c1cccs1,–,17.5%,6.51 µM (active),–
CC(C)CNC(=O)NC(=O)COC(=O)C1CSC2(c3ccc(F)cc3)CCC(=O)N12 (centres undefined),-8.94% (inactive),5.71%,–,–
COC(=O)[C@H](CCSC)NC(=O)Nc1ccc(C(C)=O)cc1,-13.7% (inactive),0.814%,–,–
COC(=O)c1cc2c(N)c(C(=O)c3ccccc3)sc2nc1C(OC)OC,6.49% (inactive),-8.65%,–,–
CC(C)C(=O)Nc1nc(-c2ccc(S(=O)(=O)N3CCOCC3)cc2)cs1,–,-31.7%,5.17 µM (active),–
Cc1ccc(S(=O)(=O)N2CCC(C(=O)OCC(=O)N3CCc4ccccc43)CC2)cc1,–,-18.3%,7.31 µM (active),–
CCC(OC(=O)c1cccs1)C(=O)NCc1ccc(C)cc1 (centres undefined),-3.65% (inactive),-0.108%,–,–
O=C(Cn1cc(S(=O)(=O)Cc2ccccc2)c2ccccc21)N1CCOCC1,10.8% (inactive),6.54%,–,–
O=C(CCC1CCCC1)Nc1ccccc1-c1ccccc1,4.16% (inactive),-0.161%,–,–
O=C(O)c1cccc(-c2ccc(/C=C3/SC(=Nc4ccccc4)N(Cc4cccnc4)C3=O)o2)c1,6.57% (inactive),-5.87%,–,–
COc1ccc(CC2(CO)CCN(C(C)Cc3ccc(Cl)cc3)CC2)cc1 (centres undefined),-5.1% (inactive),-1.88%,–,–
CCCCC(O)(CCCC)C(=O)NN(C(=O)OC)c1ccccc1,8.53% (inactive),0.36%,–,–
CC(=O)Nc1ccc(SCCN2CC[C@@H](C(C)(C)C)CCC2=O)cc1,–,-1.32%,–,inactive
O=C(CS(=O)(=O)c1ccccc1)Nc1nnc(-c2cccs2)o1,-5.63% (inactive),3.1%,–,–
COc1ccc2nc(NNC(=O)c3cc(=O)c4ccccc4o3)sc2c1,–,1.29%,5.17 µM (active),–
O=C(O)c1cc2nc3c(c(C(F)(F)F)n2n1)CCCC3,-22.7% (inactive),-17.1%,–,–
O=C(Nc1ccc(NC(=O)c2cccs2)cn1)c1ccccc1,-16.2% (inactive),8.82%,–,–
O=C(Nc1cccc(Cl)c1)c1ccc2c(=O)n3c(nc2c1)CCCCC3,16% (inactive),-6.1%,–,–

SMILES,"lipid storage change, negative = inhibition",cell number change,Potency,outcome
CCCc1cc(=O)oc2cc(C)cc(OCC(=O)NCCCn3ccnc3)c12,-24.1% (inactive),0.597%,–,–
O=[N+]([O-])c1cc([N+](=O)[O-])c(N2CCCCCC2)cc1NCCO,-14% (inactive),-19.4%,–,–
CCOc1ccc(-n2cc(-c3ccccc3)c3c(SC(C)C(=O)OC)ncnc32)cc1 (centres undefined),-15.9% (inactive),-20.7%,–,–
COc1ccc(C)cc1NC(=O)CCCN1C(=S)NC(C)(C)CC1C (centres undefined),17.4% (inactive),-1.97%,–,–
COc1cccc(/C=N/n2nnnc2N)c1O,-18.8% (inactive),2.87%,–,–
CCS(=O)(=O)c1ccc2oc(SCC(=O)Nc3ccc(OC)cc3)nc2c1,11.2% (inactive),7.84%,–,–
CN(C)S(=O)(=O)Nc1cccc(Br)c1,–,0.321% and 14.1%,inactive,–
COc1ccccc1CNC(=O)c1ccc(C)s1,7.86% (inactive),2.24%,–,–
COCc1nnc(NS(=O)(=O)c2c(C)cc(C)cc2C)s1,–,-24.8%,18.4 µM (active),–
O=c1ncn(-c2ccccc2C(F)(F)F)c2ncccc12,14.1% (inactive),-1.22%,–,–
O=C(CN1CCCCC1)N1CCCc2ccccc21,–,7.83%,–,inactive
Cc1c(NC(=O)CSc2ccccc2C(=O)Nc2cccnc2)c(=O)n(-c2ccccc2)n1C,0.352% (inactive),13.8%,–,–
Cc1ccnc(NC(=O)c2ccc(Cl)s2)c1,–,–,–,inactive
CN(CC(=O)Nc1ccc(N2CCOCC2)cc1)CC(=O)Nc1ccc(N2CCOCC2)cc1,6.32% (inactive),-8.37%,–,–
COc1ccc(-c2noc(-c3ccccc3C(=O)Nc3cccc(OC)c3)n2)cc1,13.9% (inactive),2.43%,–,–
CN(C)c1ccc(C=NCCC2(c3ccccc3)CCOC(C)(C)C2)cc1 (centres undefined),3.28% (inactive),-6.59%,–,–
CCN1C(=O)[C@H]2[C@@H](c3ccc(-c4ccc5c(c4)OCO5)cc3)N3CCC[C@@]3(C(=O)OC)[C@H]2C1=O,13.4% (inactive),-27.4%,–,–
CCOC(=O)c1c(O)c(O)c(C(=O)OCC)n1-c1ccccc1,-6.73% (inactive),6.34%,–,–
COc1ccc(-c2csc(NC(=O)CN3C(=O)C4CCCCC4C3=O)n2)c(OC)c1 (centres undefined),-15.1% (inactive),-28.9%,–,–
Cc1ccccc1S(=O)(=O)Nc1cccnc1,4.78% (inactive),1.91%,–,–
COc1ccc(N2CCN(c3nc(Cl)nc(N4CCOCC4)n3)CC2)cc1,1.09% (inactive),-11.2%,–,–
O=C(c1ccccc1Oc1ccccc1)N1CCN(c2ccc(F)cc2)CC1,–,14.1%,–,inactive
COc1ccc(Cl)cc1NC(=O)COC(=O)CCNC(C)=O,11.9% (inactive),0.288%,–,–

SMILES,"lipid storage change, negative = inhibition",cell number change,Potency,outcome
CCOC(=O)[C@H]1[C@H]2COc3ccc(C)cc3[C@@H]2N2C(=O)c3cc(F)ccc3NC(=O)[C@@]12C,11.9% (inactive),-22.1%,–,–
CCc1nnc(NC(=O)CSc2nnc(C)n2CC2CCCO2)s1 (centres undefined),22.4% (inactive),6.32%,–,–
CC(C)(C)c1cc(OS(C)(=O)=O)ccc1O,–,-0.646%,–,inactive
CC(C)CC(=O)NC1(C(F)(F)F)C(=O)Nc2c1c(=O)n(C)c(=O)n2C (centres undefined),–,2.2%,3.66 µM (active),–
COc1cc(NC(=O)c2ccccc2NS(=O)(=O)c2ccc(Cl)s2)cc(OC)c1,–,-19.8%,16.4 µM (active),–
O=c1nc(/C=C/c2ccccc2C(F)(F)F)cc(C(F)(F)F)[nH]1,–,-22.9%,0.517 µM (active),–
COc1cc(C(c2c(C)[nH][nH]c2=O)c2c(C)[nH][nH]c2=O)ccc1OS(=O)(=O)c1ccccc1,16.7% (inactive),-3.94%,–,–
COc1ccc(N2CCN(S(=O)(=O)c3ccc(-c4cc(C)no4)s3)CC2)cc1,–,–,23.1 µM (active),–
CC(=Nc1ccccc1O)c1sc2ccccc2c1O,–,-13.3%,25.9 µM (active),–
COC(=O)Cn1c(=O)cnc2ccccc21,–,11.6%,16.4 µM (active),–
Cc1ccccc1NC(=O)C(=O)Nc1ccccc1C,7.41% (inactive),0.926%,–,–
O=S(=O)(NC1CCCC1)c1ccc(S(=O)(=O)NC2CCCC2)cc1,11.9% (inactive),5.07%,–,–
CCc1cc(C(=O)OC)c(NC(=O)CC2Nc3cc(C)c(C)cc3NC2=O)s1 (centres undefined),–,-3.56%,–,inactive
O=C(CNC(=O)c1ccco1)N=Nc1c(O)[nH]c2ccc(Br)cc12,-20.8% (inactive),-9.17%,–,–
O=C(c1ccccc1)N1N=C(c2ccco2)CC1c1cccs1 (centres undefined),-0.755% (inactive),16.1%,–,–
CCCOc1ccc(N2C(=O)CC(N3CCN(c4ccccc4F)CC3)C2=O)cc1 (centres undefined),11.8% (inactive),-7.57%,–,–
Cn1cccc1C(=O)C(=O)Nc1ccccc1,–,-12.6%,–,inactive
Cc1ccc(N(CC(N)=O)C2SC(=O)NC2=O)cc1 (centres undefined),-4.95% (inactive),8.58%,–,–
Cc1ccc(NC(=O)NCc2cccn2C)cc1C,6.76% (inactive),7.96%,–,–
Cn1cccc1C(=O)OCC(=O)Nc1cc(C(C)(C)C)nn1-c1ccccc1,2.46% (inactive),10.4%,–,–
COc1cccc(-c2cccc(NC(=O)C3CCN(CC4CCOC4)CC3)c2)c1 (centres undefined),–,-23.3%,16.4 µM (active),–
O=C(Nc1ccc(Cl)c(S(=O)(=O)N2CCCCC2)c1)c1ccco1,–,11.9%,0.291 µM (active),–
CC(/C=N/NC(=O)c1cccnc1)=C\c1ccco1,–,4.96%,–,inactive

SMILES,"lipid storage change, negative = inhibition",cell number change,Potency,outcome
O=C(COc1cc2oc(=O)c3c(c2cc1Cl)CCCC3)N1C[C@H]2C[C@@H](C1)c1cccc(=O)n1C2,–,3.88%,1.46 µM (active),–
CC12CN3CC(C)(CN(C1)C3c1ccc(F)cc1)C2 (centres undefined),–,-6.72%,0.731 µM (active),–
C=CCNC(=S)N1CCN(CCN=CC2=C(O)CC(c3cccs3)CC2=O)CC1 (centres undefined),3.99% (inactive),17.2%,–,–
Cc1ccccc1/C=C/c1cc[n+](C)cc1,5.44% (inactive),–,–,–
CCCNC(=O)Cn1cnc2sc(C(=O)N3CCCC(C(=O)OCC)C3)c(C)c2c1=O (centres undefined),9.28% (inactive),-16.1%,–,–
O=C(c1cc(C2CC2)nn1-c1ccccc1)N1CCN(S(=O)(=O)c2cccc(F)c2)CC1,17.5% (inactive),16.5%,–,–
CCCc1cc(=O)c2c(O)cccc2o1,0.102% (inactive),-3.96%,–,–
CCN(CC)CCN(Cc1cc2cc3c(cc2[nH]c1=O)OCCO3)C(=O)NC1CCCCC1,–,4.42%,16.4 µM (active),–
Cc1ccc2c(c1)C1CN(C)CCC1N2S(=O)(=O)c1ccc(C#N)cc1 (centres undefined),4.76% (inactive),-11.9%,–,–
CCc1ccc(NC(=O)NCC2CCN(Cc3cccc(Cl)c3)CC2)cc1,-2.08% (inactive),-23.4%,–,–
O=C(CNC(=O)c1ccncc1)N/N=C/c1cc(Br)ccc1O,–,-8.8%,–,inactive
COc1cc2c(cc1OC)C(c1cccc(Cl)c1Cl)CC(=O)N2 (centres undefined),-8.05% (inactive),-12.7%,–,–
COC(=O)c1sccc1S(=O)(=O)NC(C)c1cnn(-c2ccc(OC)cc2)c1C (centres undefined),-6.72% (inactive),19.6%,–,–
COC(=O)c1sc(=S)n(-c2cccc(Cl)c2)c1N,10.6% (inactive),-15.4%,–,–
CCOC(=O)c1sc(N(Cc2ccccc2)C(=O)COC(=O)c2cnccn2)nc1C,–,–,–,inactive
COc1cccc(C(=O)COc2cccc(NC(=O)c3cccc([N+](=O)[O-])c3)c2)c1,–,20%,18.4 µM (active),–
COc1cccc(C(=O)N(Cc2nc(-c3cccc(C)c3)no2)C(C)C)c1OC,–,-16.8%,18.4 µM (active),–
CCOC(=O)N1CCN(C(=O)CCCCCn2c(=S)[nH]c3ccsc3c2=O)CC1,14.1% (inactive),6.09%,–,–
O=C(COC(=O)C1CC1)NCc1ccccc1,7.58% (inactive),–,–,–
O=C(O)c1ccccc1C(=O)N1CC=C(c2ccccc2)CC1,–,1.73%,–,inactive
CC1CCN(C(=O)c2ccccc2NS(=O)(=O)c2ccccc2)CC1,–,7.63%,–,inactive
